VACV Venus inh – vaccinia inhibition (Venus reporter); Vaccinia virus Venus reporter expression, fluorescence; Potency, µM (highest dose often 36.5 µM), for inactives: top-dose activity change, negative = inhibition, actives largely listed as inhibitors; actives 0.46% (n = 330,000); AID 720580; calls by dose curve; tested in A549 cells; further: potency means the concentration at half of the fitted maximal effect; on the % scale 0 is the no-effect control and ±100 the full control effect; nearly all actives have a fitted effect of over 30% in size
AmpC no deterg – inhibitors of E. coli AmpC beta-lactamase without detergent | P00811 | AmpC nitrocefin hydrolysis, absorbance 480 nm, 0.0001% Triton | Potency, µM (highest dose often 57.1 µM), without a hit: at the highest dose activity change, negative = inhibition, hits mostly inhibitors | actives 0.52% (n = 330,000) | AID 485341;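 further: potency means the concentration at half of the fitted maximal effect; plate controls were no compound for no effect and no enzyme for full effect; nearly all actives have a fitted effect of over 20% in size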
Target sequence (P00811 whole entry, looked up): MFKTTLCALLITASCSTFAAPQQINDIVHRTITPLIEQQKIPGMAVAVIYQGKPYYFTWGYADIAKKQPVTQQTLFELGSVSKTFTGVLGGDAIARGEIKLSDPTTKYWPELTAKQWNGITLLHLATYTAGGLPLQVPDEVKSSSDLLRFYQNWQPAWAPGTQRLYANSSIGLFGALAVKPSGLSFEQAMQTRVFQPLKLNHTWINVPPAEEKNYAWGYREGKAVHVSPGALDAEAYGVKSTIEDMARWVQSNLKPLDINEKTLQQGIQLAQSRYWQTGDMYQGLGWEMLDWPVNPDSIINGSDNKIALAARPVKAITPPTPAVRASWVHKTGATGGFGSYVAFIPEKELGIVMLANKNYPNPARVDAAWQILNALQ
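20 mM phosphate pH 7.0 + 0.01% (detergent screen) or 0.0001% Triton X-100; 5.3 nM AmpC reagent; cpd preinc 15 min RT; nitrocefin (800 uM stock) to start; A480 q20 s × 4 min; Activity was normalised to no-enzyme and no-compound control wells.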
SARS PLpro yeast-1 – blocks SARS-CoV papain-like protease in a yeast assay | S. cerevisiae expressing SARS-CoV PLpro, growth rescue | Potency, µM (doses to about 32.9 µM), without a hit: at the top dose activity, positive = growth rescue, actives largely listed as activators | actives 0.19% (n = 330,000) | AID 485353; calls by dose curve; further: potency means the concentration at half of the fitted maximal effect; 0% is about no effect; nearly all actives have a fitted effect of over 55% in size
AmpC inh detg – blocks E. coli AmpC beta-lactamase in detergent assay. actives 0.041% (n = 370,000). AmpC hydrolysis of nitrocefin, absorbance 480 nm, 0.01% Triton. Potency, µM (series often up to 114 µM), without a hit: at the top dose activity change, negative = inhibition, hits mostly inhibitors. P00811;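 further: potency means the concentration at half of the fitted maximal effect; 0% = no-compound wells and -100% = no-enzyme wells; nearly all actives have a fitted effect of over 25% in size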
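20 mM phosphate pH 7.0 + 0.01% (detergent screen) or 0.0001% Triton X-100; 5.3 nM AmpC reagent; cpd preinc 15 min RT; nitrocefin (800 uM stock) to start; A480 q20 s × 4 min; Activity was normalised to no-enzyme and no-compound control wells.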
Vaccinia mCherry – vaccinia inhibition (mCherry reporter); Potency, µM (highest dose often 36.5 µM), for the others: at the highest dose activity change, negative = inhibition, actives largely listed as inhibitors; actives 0.63% (n = 310,000); Vaccinia virus mCherry reporter infection, fluorescence; calls by dose curve; tested in A549 cells; further: potency means the concentration at half of the fitted maximal effect; on the % scale 0 is the no-effect control and ±100 the full control effect; nearly all actives have a fitted effect of over 35% in size
SARS PLpro yeast-2 – Rescues yeast growth by inhibiting SARS-CoV PLpro; shares compounds with SARS PLpro yeast-1; yeast expressing SARS-CoV PLpro, growth phenotype rescue; calls only; actives 19% (n = 1,000); AID 652038; call rule not given here
* = called active by the depositor; i = inactive; u = inconclusive; x = no result given; + = active, no number; [ ] = dose if it differs, or a comment. Compounds with a hit are over-represented: about 1.3% of the library has one in this group of screens. Unless noted, the call rests on the fitted dose curve; in most records, active means well fitted curve in the direction sought with a large enough effect; inconclusive means small, poorly fitted or top-dose-only effect, or another doubt; inactive means no such curve, though single readings can be large; an effect the other way counts as inactive or inconclusive.

SMILES	VACV Venus inh	AmpC no deterg	SARS PLpro yeast-1	AmpC inh detg	Vaccinia mCherry	SARS PLpro yeast-2
CC(O)CC(=O)NOCc1ccccc1 (configuration not stated)	-11.3%	-16.5%	u	x	i	i
Cc1cc(Cl)ccc1NC(=S)Nc1ccccn1	x	-28.5%	5.01µM*	-12.3%	x	+
Cc1cnc(-n2ncc(C(=O)NCC3CCCN(C)C3)c2C)nc1-c1cccs1 (configuration not stated)	-11.2%	x	x	x	-10.3%	x
O=C(COC(=O)c1ccc(S(=O)(=O)N2CCCCCC2)cc1)NCc1ccc(F)cc1	-11.3%	-13.2%	u	-6.3%	-1.9%	+
Cn1cnnc1Sc1ccc(CN2CCOc3ccc(C4=Cc5ccccc5C4)cc3C2)o1	-13.8%	x	x	x	-3.9%	x
O=C(Nc1ccccc1Cl)c1cccc(COc2cc(Cl)ccc2Cl)c1	-13.2%	-15.1%	u	0.1%	-1.4%	i
COc1ccccc1N1C(=O)[C@@H]2[C@H](C1=O)[C@H](C(=O)c1ccc(OC(C)=O)cc1)N1N=CC=C[C@@H]21	1.1%	71.6%	0.4%	-5.9%	-12.7%	x
C/C(CC(=O)Nc1ccc(Cl)c(C(F)(F)F)c1)=N\NC(=O)c1cnccn1	-20.3%	23.8%	-0.6%	-4.6%	u	x
COc1cc(-c2c(OC)cccc2OC)cc2c1OCCN(Cc1cn[nH]c1-c1ccc(Cl)cc1)C2	0.0%	x	x	x	-3.9%	x
O=C(CSc1nnc(-c2cccnc2)s1)Nc1ccccc1	5.1%	-4.5%	u	7.3%	-2.6%	+
COc1ccc(C2=NNC(=O)CC2)cc1	x	-9.9%	u	-4.5%	x	i
CCOc1ccc(N2C(=O)CC(SC(=NC)Nc3ccc4c(c3)OCO4)C2=O)cc1 (configuration not stated)	-25.6%	-6.0%	u	u	i	u
Cc1cccc(N(C)C(CNS(=O)(=O)c2ccccc2)c2ccccc2)c1 (configuration not stated)	-5.2%	x	x	-0.9%	-5.8%	x
COc1ccccc1Nc1cc(C(=O)NCc2cccs2)c2ccccc2n1	-9.9%	x	x	4.1%	-17.1%	x
Cc1cc(/C=N/NC(N)=S)c(C)n1-c1ccc(Cl)cc1	x	-41.6%	11.2µM*	-1.1%	x	i
CCCCn1c(N)c(N(CC)C(=O)c2cc(S(=O)(=O)N3CCCCCC3)ccc2OC)c(=O)[nH]c1=O	-16.2%	-15.3%	u	-16.6%	-10.3%	i
CCOC(=O)c1c(-n2c(C)cc(C=C3C(=O)NC(=O)NC3=O)c2C)sc2c1CCCC2	x	0.4%	-12.8%	2.4%	x	x
C/C(CC(c1ccccc1)c1c(O)c2ccccc2oc1=O)=N\NC(N)=S (configuration not stated)	7.94µM*	-7.9%	11.2µM*	u	3.98µM*	i
CC(=O)C1=C(C)NC(=S)NC1c1cccc([N+](=O)[O-])c1 (configuration not stated)	-0.5%	-20.1%	3.5%	1.6%	5.3%	x
CC(Sc1n[nH]c(-c2ccccc2F)n1)C(=O)Nc1ccc(S(N)(=O)=O)cc1 (configuration not stated)	-3.6%	-46.8%	u	-0.8%	-6.3%	i
CC(OC(=O)CNC(=O)c1ccccc1)C(=O)Nc1ccc(S(=O)(=O)N2CCOCC2)cc1 (configuration not stated)	-8.9%	-18.6%	u	-16.2%	-16.0%	i
COc1ccc(NC(=O)N(C)C[C@H]2Oc3c(NC(=O)C4CC4)cccc3C(=O)N([C@H](C)CO)C[C@@H]2C)cc1	-3.4%	-12.3%	u	x	-13.0%	i
Cc1cc2c(c(-c3cnccn3)c1)OC(CNC(=O)C1CCCN(C)C1)C2 (configuration not stated)	4.4%	x	x	x	-8.7%	x
NC(COCc1ccccc1)c1csc(Nc2ncccn2)n1 (configuration not stated)	-11.5%	x	x	x	i	x
Cc1ccc(C)c(/C=N/NC(=S)NCCc2ccccc2)c1	-4.9%	-32.7%	x	-0.1%	-14.5%	u
SMILES	VACV Venus inh	AmpC no deterg	SARS PLpro yeast-1	AmpC inh detg	Vaccinia mCherry	SARS PLpro yeast-2
CN(C)S(=O)(=O)c1ccc(/C(O)=C2/C(=O)C(=O)N(Cc3cccnc3)C2c2ccncc2)cc1 (configuration not stated)	x	-18.1%	10µM*	4.0%	x	i
CNC[C@@H](Cc1ccccc1)NC[C@@H](CC1CCCCC1)NCCCc1ccccc1	u	125.3%	-3.7%	u	u	x
Cc1ccc(Nc2nnc(SC(C)C(=O)Nc3c(C)n(C)n(-c4ccccc4)c3=O)s2)cc1 (configuration not stated)	-26.6%	1.2%	2.82µM*	-20.9%	-22.2%	i
COc1cc(CNCC(C)C)c(Br)cc1OCC(=O)NCc1ccccc1	x	3.8%	u	-0.3%	x	i
COC(=O)C1(S(=O)(=O)c2cc(Br)cc3c2N(C(C)=O)CC3)CC1	-22.5%	3.3%	u	-8.8%	x	i
O=C(CCc1nc2ccccc2s1)N1CCOc2ccc(CN3CCc4sccc4C3)cc2C1	-0.4%	x	x	x	-16.0%	x
CC1CC(C)(C)NC(=S)N1CC(=O)NCc1ccc(F)cc1 (configuration not stated)	-4.0%	-5.9%	3.0%	-2.3%	-3.5%	x
CSc1ccc(CCNC(=O)Cn2ncc3c(=O)oc4ccc(C)cc4c32)cc1	-9.7%	x	x	8.4%	-9.0%	x
CC(=O)NC(C)(c1ccccc1)c1nc(-c2cccc3cccnc23)cs1 (configuration not stated)	-17.3%	x	x	x	u	x
COc1ccccc1NC(=O)Cn1c(=O)n(-c2ccccc2Cl)c(=O)c2sc3ccccc3c21	-0.3%	x	x	-6.8%	-4.7%	x
CCCN1CNC(=S)N(c2ccc(C(=O)OCC)cc2)C1	-8.2%	-43.1%	5.3%	-4.9%	-22.1%	x
O=C(Nc1ccc(Cl)c(S(=O)(=O)N2CCCCC2)c1)c1ccncc1	-25.1%	0.8%	5.01µM*	-12.0%	-27.5%	i
COc1ccc(F)c(CN2CCC3(CCC(CNC(=O)c4cc(C)nn4C)O3)CC2)c1 (configuration not stated)	-10.3%	x	x	x	-16.4%	x
COc1cccc(-n2c(SC)nnc2C2CCN(Cc3cccc(OC)c3O)CC2)c1	1.1%	x	x	x	-6.6%	x
CCOC(=O)C1CCN(C(=O)COc2cccc(C)c2)CC1	-9.1%	-8.9%	3.55µM*	u	3.98µM*	i
COc1ccccc1[C@@H]1C(c2cccc(C)c2)=NN(c2ccc(Br)cc2)[C@H]1C(=O)N1CCOC1=O	-5.1%	-10.1%	3.98µM*	x	-15.6%	i
Cc1ccsc1C1Nc2ccc3ncccc3c2C2=C1C(=O)CC(C)(C)C2 (configuration not stated)	u	9.5%	11.2µM*	7.1%	u	i
COc1cc(-c2cc(C)c3cccc(OC)c3n2)cc2c1OCCN(C(=O)CCn1ccc(C)n1)C2	-9.2%	x	x	x	-28.5%	x
CCCCNC(=O)CCCCCNS(=O)(=O)c1ccc(OC)cc1	-10.8%	0.2%	u	-5.9%	-9.0%	i
COc1ccccc1C(=O)Nc1cccc2c1CCCC2	-20.4%	-11.4%	u	-1.2%	-10.2%	i
C/C(=N\NC(=O)c1ccc(CSc2nncn2C)cc1)c1ccc2ccccc2c1	-13.8%	-19.8%	u	-3.2%	i	i
COc1cccc(/C=N/NC(=O)c2c(C)nc3ccc(Br)cn23)c1O	x	-18.3%	u	3.6%	x	i
CCn1c(SCC(=O)N=Nc2c(O)[nH]c3ccccc23)nnc1-c1ccc(C(C)(C)C)cc1	x	-1.6%	-14.1%	0.9%	x	x

Screening data as filed in PubChem.
